The panel holds about 83,000 compounds, 20% with a hit somewhere; the sample as a whole holds those more often.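 Testing used 96-well plates and a 48-hour single-concentration exposure. Example: -40 means 40% of the starting cells died.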 Values without a mark were called inactive. The source made the active and inactive calls. How the source made its calls: active means growth percent below 10; inactive means the rest.
Key:
Assay in all cases: NCI-60 one-dose screen, 48 h (100 = growth as untreated, 0 = no growth, -100 = all killed)
Settings in all cases: 10 µM unless noted
SR leukemia = system: SR leukemia
RPMI-8226 leukemia = system: RPMI-8226 leukemia
OVCAR-8 ovarian = system: OVCAR-8 ovarian
OVCAR-5 ovarian = system: OVCAR-5 ovarian
OVCAR-4 ovarian = system: OVCAR-4 ovarian
SK-OV-3 ovarian = system: SK-OV-3 ovarian
IGROV1 ovarian = system: IGROV1 ovarian
HS 578T breast = system: HS 578T breast
NCI/ADR-RES ovarian = system: NCI/ADR-RES ovarian
BT-549 breast = system: BT-549 breast
MDA-MB-435 melanoma = system: MDA-MB-435 melanoma
SW-620 colon = system: SW-620 colon
MCF7 breast = system: MCF7 breast
HCT-116 colon = system: HCT-116 colon
HCC-2998 colon = system: HCC-2998 colon
KM12 colon = system: KM12 colon
OVCAR-3 ovarian = system: OVCAR-3 ovarian
T-47D breast = system: T-47D breast

Row | SMILES | growth (SR leukemia) | growth (RPMI-8226 leukemia) | growth (OVCAR-8 ovarian) | growth (OVCAR-5 ovarian) | growth (OVCAR-4 ovarian) | growth (SK-OV-3 ovarian) | growth (IGROV1 ovarian) | growth (HS 578T breast) | growth (NCI/ADR-RES ovarian) | growth (BT-549 breast) | growth (MDA-MB-435 melanoma) | growth (SW-620 colon) | growth (MCF7 breast) | growth (HCT-116 colon) | growth (HCC-2998 colon) | growth (KM12 colon) | growth (OVCAR-3 ovarian) | growth (T-47D breast)
1 | O=C(Nc1cccc2[nH]c(C(F)(F)F)nc12)c1ccc(F)cc1 | 76.3% | 30.4% | 90.1% | 99.6% | 80.3% | 98.8% | 85.8% | 77.3% | 92.1% | 87.5% | 87.2% | 91.5% | 83.8% | 84.4% | 115% | 73.1% |  | 
2 | C/C(=C\c1ccc2ccccc2c1)[N+](=O)[O-] | 4.41% (active) | -33.9% (active) | 11.7% | 82.6% | 87.6% | 99.4% | -20% (active) |  | 88.4% | 64.4% | 51.8% | -33.8% (active) | -50.9% (active) | -40.7% (active) | 78.5% | 56% | -76.6% (active) | 
3 | CC(=O)OCC1O[C@@H](OC(C)=O)[C@@H](NC(=O)NS(=O)(=O)c2ccccc2)C(OC(C)=O)[C@@H]1OC(C)=O (some centres undefined) | 88.9% | 107% | 113% | 108% | 109% | 113% | 108% | 109% | 113% | 102% | 105% | 111% | 92.6% | 108% | 113% | 105% |  | 
4 | COc1cccc(Cn2cc3c(c2)-c2oncc2CC3)c1 | 13.8% | 37.6% | 32.3% | 42.6% | 50.9% | 1.4% (active) | 20.1% | 8.85% (active) | 6.75% (active) | 66% | -47% (active) | 26.4% | 18.4% | 8.74% (active) | -32.4% (active) | 5.03% (active) |  | 65.2%
5 | Cc1ccc(OCCn2ccc(=O)n(CCOc3ccc(Cl)cc3C(=O)c3cc(C)cc(C)c3)c2=O)cc1 | 19.7% | 34.1% | 70% | 87.2% | 47.3% | 59.8% | 61.4% | 37.2% | 20.1% | 55.1% | -3.9% (active) | 29.7% | 22.4% | 34.5% | 64.5% | 36.9% |  | 39.5%
6 | Cc1nc(NC(=S)Nc2ccc(F)cc2)sc1C(=O)NNC(=S)Nc1ccc(F)cc1 | 81.6% | -16.8% (active) | 87.4% | 86.3% | 42.8% | 94% | 51.7% |  | 78.1% |  | 71.5% | 86.7% | 72.2% | 44.9% | 68.4% | 76.6% | 56.6% | 35.6%
7 | O=c1c2c(c3ccccc3n1-c1ccccc1)NC(=S)NC2c1ccccc1 (centres undefined) | 108% | 50.1% | 106% | 102% | 79.5% | 95.1% | 102% |  | 109% |  | 111% | 107% | 42.3% | 96.1% | 98.8% | 104% | 105% | 59.9%
8 | CCCC(=O)Nc1ccccc1C(=O)O | 93.1% | 109% | 91.1% | 99.5% | 101% | 104% | 110% |  | 96.3% | 113% | 101% | 105% | 90.7% | 103% | 97.9% | 90.5% |  | 117%
9 | O=C(c1ccccc1)c1ccccc1-c1ccccc1 | 19.2% | 13.6% | 36.7% | 52.6% | 83.3% | 23.5% | 41.7% | -6.36% (active) | -23.7% (active) |  | -22.2% (active) | 15.8% | 18.1% | 14% | 47.1% | 29.5% |  | 27%
10 | COc1ccccc1CNCCCN1C(=O)c2ccc3c4c(ccc(c24)C1=O)C(=O)N(CCCNCc1ccccc1OC)C3=O | -45.7% (active) | -31.8% (active) | -47.1% (active) | -27.4% (active) | -96.5% (active) | 0% (active) | -58.2% (active) |  | -2.55% (active) | -71.6% (active) | -79.3% (active) |  | -63.9% (active) | -60.5% (active) | -94.7% (active) | -79% (active) |  | -22.9% (active)
11 | Oc1ccc2ccccc2c1/C=N\Nc1ccccn1 | 8.32% (active) | 25.2% | 14.5% | 65.3% | 8.67% (active) | 19.8% | -4.78% (active) |  | 0.917% (active) |  | 25.1% |  | 2.43% (active) | 1.72% (active) | 21% | 29.7% | 5.04% (active) | 7.06% (active)
12 | CSCc1ncc(-c2ccc(C(F)(F)F)cc2)c(NC2CCCCCC2)n1 | 13.4% [25 µM] | 3.14% [25 µM] (active) | 75.1% [25 µM] | 97% [25 µM] | 83% [25 µM] | 97.9% [25 µM] | 81.2% [25 µM] |  | 74.9% [25 µM] | 82.1% [25 µM] | 78.7% [25 µM] | 53.1% [25 µM] | 68% [25 µM] | 38.1% [25 µM] | 89.9% [25 µM] |  | 39.4% [25 µM] | 
13 | CC(C)(C)C(=O)CCCCCCCC/C=C/CCCC(O)c1ccco1 (centres undefined) | 14.3% | 91.7% | 104% | 93.6% | 104% | 116% | 116% |  | 108% | 105% | 113% | 113% | 105% | 109% | 88.6% | 113% | 126% | 
14 | COC(=O)C(C)[C@H]1CC[C@@H]2[C@]1(C)CC=C1[C@]23C=C[C@]2(C[C@@H](OC(C)=O)CC[C@]12C)C(C(=O)OC)C3C(=O)OC (some centres undefined) | 55.8% | 60.8% | 95.7% | 109% | 85.7% | 111% | 98.2% |  | 94.3% | 101% |  | 102% | 83.9% | 63.7% | 91.4% | 92.5% | 86.4% | 
15 | COC(=O)C(C(=O)OC)C(Br)C(Br)C(Br)c1ccccc1 (centres undefined) | -10% (active) | 80.5% | 91.8% | 120% | 90.1% | 109% | 107% |  | 111% | 108% | 91.2% | 18.6% | 8.14% (active) | 16.5% | 110% | 101% |  | -32.9% (active)
16 | O=C1OC(c2ccc(-c3ccccc3)cc2)=C/C1=C/c1c2ccccc2cc2ccccc12 | 81.2% | 85.3% | 97.6% | 83.7% | 95.7% | 96% | 101% | 89.8% | 96.5% |  | 102% | 96.9% | 83.9% |  | 98.7% | 97.3% |  | 102%
17 | CCS(=O)(=O)N[C@@H]1O[C@H](COC(C)=O)C(OC(C)=O)[C@H](OC(C)=O)C1OC(C)=O (some centres undefined) | 104% | 105% | 98.6% | 98.8% | 102% | 97.3% | 106% |  | 108% |  | 103% |  | 103% | 95.3% |  | 106% | 101% | 90.7%
18 | CC(=O)N1CCN(CCNC(=O)n2cc(-c3ccncc3)c(-c3ccc(O)c(Cl)c3)n2)CC1 | 85% | 102% | 106% | 114% | 127% | 104% | 127% |  | 107% |  | 103% | 130% | 102% | 111% | 118% | 103% | 112% | 112%
19 | S=C(N/N=C/c1cc(Cl)cc(Cl)c1)NC12CC3CC(CC(C3)C1)C2 | 20% | 73.8% | 56.8% | 85.7% | 23.4% | 66.7% | 78.1% |  | 77% | 98% |  | 73.8% | 82.5% | 69.4% | 115% | 105% | 58.2% | -8.35% (active)
